The record followed here is ChEMBL document CHEMBL4513139, “CO-ADD screening of University of Strathclyde (UK) compounds”.

Molecules are shown by their SMILES. Measured potencies and affinities stand elsewhere.

One experiment deals with Klebsiella pneumoniae. To be noted: Concentration 32 ug.mL-1; ASSAY_TEST Inhibition of Bacterial Growth; detection method Absorption (OD600); MEDIA CAMHB; plate type 384well; NBS; CORNING #3640; time 18 hr.
For another experiment, the system named is Candida albicans. To be noted: 32 ug/mL.
In another experiment the test system is Cryptococcus neoformans. To be noted: Concentration 32 ug.mL-1; ASSAY_TEST Inhibition of Fungal Growth; detection method Resazurin; Absorption (OD600-OD570); plate type 384well; NBS; CORNING #3640.

`CCOP(=O)(OCC)C(Cc1cn(Cc2cnc(C)nc2N)nn1)C(=O)O.O=C(O)C(F)(F)F` (stereo not drawn): the values for the Inhibition with Klebsiella pneumoniae, with Candida albicans and in the experiment with Cryptococcus neoformans were -0.1%, 2.73% and -36.59%, respectively.

A word on the Inhibition: it is the relative decrease from the control value, in per cent.
